Twelve compounds from PubChem BioAssay (NCATS) can be followed below.

Inconclusive results are not listed. Values without a mark were called inactive. The source made the active and inactive calls. Calls follow the shape of the dose curve; as a rule, active = well fitted inhibition curve with a large enough effect; inconclusive = small, poorly fitted or top-dose-only effect; inactive = flat fitted curve, though single readings scatter.
% is scaled to controls: 0 for no effect and ±100 for the full control effect; potency is read from the fitted curve at half-maximal effect.

Phospholipid hydroperoxide glutathione peroxidase GPX4 (Homo sapiens), sequence (P36969 whole entry, looked up): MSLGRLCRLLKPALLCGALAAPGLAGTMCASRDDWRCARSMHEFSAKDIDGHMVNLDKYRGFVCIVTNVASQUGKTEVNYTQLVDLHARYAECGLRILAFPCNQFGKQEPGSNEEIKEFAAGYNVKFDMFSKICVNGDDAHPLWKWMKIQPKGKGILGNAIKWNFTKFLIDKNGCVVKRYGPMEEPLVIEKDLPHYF

This test deals with Phospholipid hydroperoxide glutathione peroxidase GPX4 (Homo sapiens) (UniProt P36969). As to the kind of experiment: Primary qHTS Assay for Inhibitors of Recombinant Selenoprotein Glutathione Peroxidase 4 (GPX4) (AID 1845192). Also: nearly all actives have a fitted effect of over 65% in size. The following applies: recombinant GPX4, GR-coupled NADPH fluorescence, 15 min; series mostly up to 50 µM; activity change, negative = inhibition: at the top concentration. The essentials:
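Steps: GPX4 plus compound, 30 min RT; add GR/GSH/NADPH master mix; start with cumene hydroperoxide; read 340/450 nm fluorescence at 0 and 15 min. Finals were 200 nM GPX4, 1 mM GSH, 0.5 mM CHP, 0.5 mM NADPH, 100 nM GR.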
Background: qHTS replaces the single test concentration by a dilution series.
Take `CC(=O)OCC1=C(C(=O)O)N2C(=O)[C@@H](NC(=O)[C@H](N)c3ccccc3)[C@H]2SC1`: the Potency was 15.8 µM (active).
As for `COc1ccc(CNc2nc(N3CCC[C@H]3CO)ncc2C(=O)NCc2ncccn2)cc1Cl`, the outcome was inactive.
Turning to `C[N+](C)(C)C1CCC(CC2CCC([N+](C)(C)C)CC2)CC1` (configuration not stated), the result was inactive.
On to `C[C@](C#N)(COc1cc(C#N)ccc1C(F)(F)F)NC(=O)c1ccc(SC(F)(F)F)cc1`, for which the “activity change, negative = inhibition” value is -14.1%.
Still for that read-out and setting: to `CCC(C)C(NC(=O)C(Cc1ccc(O)cc1)NC(=O)C(NC(=O)C(CCCN=C(N)N)NC(=O)C(N)CC(=O)O)C(C)C)C(=O)NC(Cc1cnc[nH]1)C(=O)N1CCCC1C(=O)NC(Cc1ccccc1)C(=O)O` (configuration not stated) belongs -14.7%.
Turning to `C#C[C@]1(O)CC[C@H]2[C@@H]3CCC4=CC(=O)CC[C@@H]4[C@H]3C(=C)C[C@@]21CC`, the outcome was inactive.
For `CC(C)(C)NCC(O)COc1ccccc1C1CCCC1` (configuration not stated), the “activity change, negative = inhibition” value was -11.4%.
The same measure, in the same setting: to `O=C(OCCN(CCO)CCO)c1ccccc1O` belongs 2.78%; to `CNCC(=O)OCc1cccnc1N(C)C(=O)OC(C)[n+]1cnn(C[C@](O)(c2cc(F)ccc2F)[C@@H](C)c2nc(-c3ccc(C#N)cc3)cs2)c1` (some centres not stated), -27.7%.
For `CC[C@H]1OC(=O)C[C@@H](O)[C@H](C)[C@@H](OC2OC(C)C(O)C(N(C)C)C2O)[C@@H](CCN2CCCCC2)C[C@@H](C)C(=O)/C=C/C(C)=C/[C@@H]1CN1CCCCC1` (some centres not stated), the “activity change, negative = inhibition” value was 3.6%.
On to `Cc1oc(-c2ccccc2)nc1CCOc1ccc(CC2C(=O)NOC2=O)cc1` (configuration not stated), for which the Potency is 14.1 µM (active).
In the case of `O=C(O)CSc1nnc(Br)n1-c1ccc(C2CC2)c2ccccc12`, the “activity change, negative = inhibition” value is -5.08%.
